In all, about 59,000 compounds went through this assay and about 60 (0.1%) were called active. No rule for the calls is given here. This excerpt belongs to a sample that is enriched for actives.

The nature of this assay: qHTS Assay for Spectroscopic Profiling in A488 Spectral Region. To be noted: compound autofluorescence; max dye equivalency: Compound Type: qHTS ECL - SigmaAldrich, stronger effect = higher value unless noted; outcome: dye equivalency, Compound Type: qHTS ECL - MLSMR unless noted. The method in brief:
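Spectroscopic profiling in the A488 region: compounds in pH 8.0 Tris (100 mM), 15 min RT, CCD imaging with 480 nm excitation and 540 nm emission; responses normalized against A488 dye standards.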
For orientation: Quantitative high-throughput screening tests each substance at several concentrations.
Consider `CN(C)c1ncc2nc(-c3ccc(F)cc3)c(=O)n(Cc3ccc(F)cc3)c2n1`, for which the outcome was “inactive [dye equivalency, Compound Type: qHTS ECL - Pharmacopeia]”.

As for `CC(C)NC(=O)N1CC[C@@]2(CCCN(C(=O)c3cccc(F)c3)C2)C1`, the max dye equivalency was 33 nM [Compound Type: qHTS ECL - Pharmacopeia, stronger effect = higher value] (active).

Take `O=c1c(CCc2ccccc2)nc2cnc(N3CCNCC3)nc2n1Cc1cccs1`: the outcome was “inactive [dye equivalency, Compound Type: qHTS ECL - Pharmacopeia]”. Consider `CCOc1ccc(N=NS(=O)(=O)O)cc1`, for which the outcome is “inactive [dye equivalency, Compound Type: qHTS ECL - NCI]”.

With `O=C(CN1CCN(c2ncc(C(F)(F)F)cc2Cl)CC1)Nc1ccc2c(c1)OCO2`, the result was inactive. Same read-out and setting: with `CCOC(=O)C1(Cc2ccc(O)cc2)NC(c2ccccc2F)C2C(=O)N(C)C(=O)C21` (configuration not stated) the entry was “inactive”; with `CCOC(=O)C1CCN(Cc2coc3ccc(Cl)cc3c2=O)CC1`, “inactive [dye equivalency, Compound Type: qHTS ECL - DPISMR]”; with `COC(=O)c1ccc(Oc2nc(NC(C)C)nc(SC)n2)cc1`, “inactive [dye equivalency, Compound Type: qHTS ECL - DPISMR]”. As to `CCOC(=O)Nc1ccccc1N1C(=O)c2ccccc2C1=O`, the outcome was inactive. The same measure, in the same setting: the value for `Oc1c(Br)cc(CN(Cc2cc(Br)c(O)c(Br)c2)C2CCCCC2)cc1Br` was “inactive [dye equivalency, Compound Type: qHTS ECL - NCI]”; that for `CC(Sc1sc(=S)sc1SC(C)C(=O)O)C(=O)O` (configuration not stated) was “inactive”. On the same count and under the same terms, with `CN1CCN(S(=O)(=O)c2ccc3[nH]cc(C(=O)O)c(=O)c3c2)CC1` the entry was “inactive [dye equivalency, Compound Type: qHTS ECL - DPISMR]”; with `CCCCOc1ccc(NC(=O)CSCC(=O)OCC)cc1`, “inactive”.

Regarding `O=C(CSc1nnc(-c2ccncc2)n1C1CCCCC1)Nc1ccccc1`, the outcome was inactive.

With `C=CCn1c(SCn2nnc3ccccc3c2=O)nnc1-c1ccc(Cl)cc1`, the outcome was “inactive [dye equivalency, Compound Type: qHTS ECL - DPISMR]”. In the case of `COc1ccc(-c2nc3cnc(Oc4ccccc4)nc3n(Cc3cccs3)c2=O)cc1`, the outcome was “inactive [dye equivalency, Compound Type: qHTS ECL - Pharmacopeia]”. In the case of `CN(C)c1ccc(-c2nc(NCCN3CCOCC3)c3ccccc3n2)cc1`, the outcome was “inactive [dye equivalency, Compound Type: qHTS ECL - Pharmacopeia]”.

Consider `COc1ccccc1CNc1ncncc1-c1cccnc1`, for which the outcome is “inactive [dye equivalency, Compound Type: qHTS ECL - Pharmacopeia]”. The same measure, in the same setting: with `c1csc(CN2CCN(Cc3cccs3)C2c2cccs2)c1` the entry was “inactive”; with `CN(C)C(=O)/N=N\C(=O)N(C)C`, “inactive [dye equivalency, Compound Type: qHTS ECL - SigmaAldrich]”; with `COCCNc1ncnc2ccc(-c3cccnc3)cc12`, “inactive [dye equivalency, Compound Type: qHTS ECL - Pharmacopeia]”. As for `CCOc1ccc(NC(=O)Nc2ccc(N(C)C(C)=O)cc2)cc1`, the outcome was “inactive [dye equivalency, Compound Type: qHTS ECL - DPISMR]”. Consider `CCCc1nc2ccccc2c(=O)n1/N=C/c1ccc(O)c(O)c1`, for which the outcome was “inactive [dye equivalency, Compound Type: qHTS ECL - DPISMR]”.

Turning to `O=C(CCS(=O)(=O)c1cccc2nonc12)NCCc1ccccc1Cl`, the outcome was inactive. For the compound `COCCNc1cc(-c2c(C)noc2C)ncn1`, the outcome was “inactive [dye equivalency, Compound Type: qHTS ECL - Pharmacopeia]”. As for `COC(=O)[C@H](Cc1ccccc1)NC(=O)Nc1ccc(S(N)(=O)=O)cc1`, the outcome is “inactive [dye equivalency, Compound Type: qHTS ECL - DPISMR]”. Consider `COCCn1c(=O)c(-c2ccc(OC)cc2)nc2cnc(Oc3cccc(Cl)c3)nc21`, for which the outcome was “inactive [dye equivalency, Compound Type: qHTS ECL - Pharmacopeia]”. Regarding `O=C(c1cccc(F)c1)N1CCC2(CC1)CCN(c1ccccc1)CC2`, the outcome was “inactive [dye equivalency, Compound Type: qHTS ECL - Pharmacopeia]”. Consider `COC(=O)C(C)N(C#N)c1nc(C)nc(C)n1` (configuration not stated), for which the outcome was “inactive [dye equivalency, Compound Type: qHTS ECL - DPISMR]”. Regarding `CN(C)C(=O)c1ccc(-c2cncnc2Nc2ccccc2)cc1`, the outcome is “inactive [dye equivalency, Compound Type: qHTS ECL - Pharmacopeia]”.

On to `CCNC(=O)CCc1nc(-c2ccc(C(C)(C)C)cc2)no1`, for which the outcome was “inactive [dye equivalency, Compound Type: qHTS ECL - DPISMR]”. As to `COc1ccc(OCc2cccc(C(=O)N3CCCC3)c2)cc1`, the outcome was inactive. Same read-out and setting: with `CCOc1cc(S(=O)(=O)NC2CC(C)(C)NC(C)(C)C2)ccc1F` the entry was “inactive [dye equivalency, Compound Type: qHTS ECL - DPISMR]”; with `CS(=O)(=O)N(CC(=O)NCc1ccco1)c1ccc2c(c1)OCO2`, “inactive [dye equivalency, Compound Type: qHTS ECL - DPISMR]”; with `COc1ccc2nc(NC3=NCN(CC4CCCO4)CN3)nc(C)c2c1` (configuration not stated), “inactive”. With `CCOC(=O)N1CCC(C(N)=O)CC1`, the outcome was inactive. Take `Nc1ccc2c3c(cccc13)C(=O)NC2=O`: the max dye equivalency was 95 nM (active). For the compound `CN(C)C(=O)c1ccc(-c2cncnc2NC2CCNCC2)cc1`, the outcome was “inactive [dye equivalency, Compound Type: qHTS ECL - Pharmacopeia]”. In the case of `Cc1ccc(S(=O)(=O)Nc2ccccc2CNc2c(C)n(C)n(-c3ccccc3)c2=O)cc1`, the result was inactive. Same read-out and setting: the value for `Cc1nc2cnc(Nc3ccccc3)nc2n(Cc2ccc(F)cc2)c1=O` was “inactive [dye equivalency, Compound Type: qHTS ECL - Pharmacopeia]”; that for `O=C(c1ccco1)N1CCN(CC(=O)N(C2CCCCC2)C2CCS(=O)(=O)C2)CC1` (configuration not stated) was “inactive”.

For the compound `COC(=O)Cc1nc2ccccc2[nH]1`, the outcome was “inactive [dye equivalency, Compound Type: qHTS ECL - DPISMR]”. On to `COc1ccc(OC)c(CN2C(=O)CCC2(C)C(=O)NC2CCCCCC2)c1` (configuration not stated), for which the outcome was inactive.

As to `CCCCCN(C(=O)NC(=O)Nc1ccccc1OC)S(C)(=O)=O`, the outcome was inactive. The same measure, in the same setting: with `CC(C)C1N=C2c3ccccc3N=C(SCC(=O)c3ccc(O)c(O)c3)N2C1=O` (configuration not stated) the entry was “inactive [dye equivalency, Compound Type: qHTS ECL - DPISMR]”; with `CCn1ccnc1C[C@@H]1COc2ccccc2O1`, “inactive [dye equivalency, Compound Type: qHTS ECL - SigmaAldrich]”; with `CN1[C@H]2CC(OC(=O)[C@@H](CO)c3ccccc3)C[C@H]1[C@H]1O[C@H]12` (some centres not stated), “inactive [dye equivalency, Compound Type: qHTS ECL - Prestwick]”.

These data come from PubChem BioAssay AID591 (National Center for Advancing Translational Sciences (NCATS), 2007).
